“And” between values parts separate entries of the source, which are not always exact repeats. Equal entries are not always repeated. This is part of a sample that, as a whole, favours compounds with a hit. Of some 83,000 tested, about 20% had one in any assay.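 How to read the values: 0–100, growth inhibition (40 = 60% inhibited); 0, no net growth; -100 to 0, cell death (-40 = 40% of starting cells died; -100 = all dead).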 The source made the active and inactive calls. Rule for the calls: active = growth percent below 10; inactive = the rest.
What was measured:
Assay in all cases: NCI-60 one-dose screen, 48 h (100 = growth as untreated, 0 = no growth, -100 = all killed)
Conditions in all cases: 10 µM unless noted
[1] = system: MOLT-4 leukemia
[2] = system: SR leukemia
[3] = system: RPMI-8226 leukemia
[4] = system: OVCAR-8 ovarian
[5] = system: OVCAR-5 ovarian
[6] = system: OVCAR-4 ovarian
[7] = system: OVCAR-3 ovarian
[8] = system: HS 578T breast
[9] = system: NCI/ADR-RES ovarian
[10] = system: T-47D breast
[11] = system: MDA-MB-435 melanoma
[12] = system: SW-620 colon
[13] = system: MCF7 breast
[14] = system: HCT-116 colon
[15] = system: HCC-2998 colon
[16] = system: KM12 colon
[17] = system: SK-OV-3 ovarian
[18] = system: IGROV1 ovarian
[19] = system: BT-549 breast

Measured: growth

CC[C@H](C)[C@H](NC(=O)[C@H]1CCCCN1C)C(=O)N(C)[C@H](C[C@@H](OC(C)=O)c1nc(C(=O)NC23C4C5C2C2C3C4C52C(=O)OC)cs1)C(C)C (some centres not stated)
active: [1] 8.38% | [2] 2.77% | [7] -7.47% | [11] -0.902% | [14] 7.22% | [15] 9.29% | [16] -3.83%
inactive: [3] 29.2% | [4] 16.5% | [5] 55.7% | [6] 50.3% | [8] 34.3% | [9] 10.9% | [10] 73.3% | [12] 41.9% | [13] 13.7%

C[Se]/C=C1/C(=O)N(c2c(Cl)cccc2Cl)c2ccccc21
active: [2] 2.07% | [3] 2.93% | [4] -15.2% | [9] 9.06% | [19] -35.6% | [11] -30.3%
inactive: [1] 10.2% | [5] 28.7% | [17] 61.5% | [18] 44.7% | [7] 20.3% | [8] 13% | [10] 65.8% | [12] 19.3% | [13] 17.3% | [14] 11.4% | [15] 77.2% | [16] 72%

O=C(CCCN1CCC2(CC1)C(=O)NCN2c1ccccc1)c1ccc(F)cc1
inactive: [1] 58.5% and 33% | [2] 99.2% | [3] 103% and 74.8% | [4] 91.8% and 76.1% | [17] 102% and 111% | [18] 73.6% and 29% | [7] 105% and 107% | [8] 97.1% and 79.2% | [9] 101% and 65.8% | [19] 98.2% and 87.2% | [11] 99.7% and 93.6% | [12] 84.4% and 68% | [13] 49.6% and 12% | [14] 73.9% and 19.7% | [15] 104% and 42.3% | [16] 102% and 86.3%
active: [5] -54.6%

CN(C)[C@@H]1C(=O)C(C(N)=O)=C(O)[C@@]2(O)C(=O)C3=C(O)c4c(O)ccc(Cl)c4[C@@](C)(O)[C@H]3C[C@@H]12
inactive: [1] 99.5% and 121% | [2] 87.9% and 82.8% | [3] 87% and 91.1% | [4] 98.7% and 91.7% | [5] 92.1% and 94.8% | [17] 90.3% and 95.8% | [7] 112% and 102% | [8] 94.7% and 91.7% | [9] 104% and 109% | [10] 91.5% and 97.7% | [19] 87.6% | [11] 99.6% and 103% | [13] 94.8% and 86.8% | [14] 81.4% and 102% | [15] 92.2% and 125% | [16] 94.7% and 102%

From PubChem BioAssay (NCI)
